# Rtt109 HAT inh: inhibitors of Candida albicans Rtt109/Vps75 histone acetyltransferase; Q5AAJ8; purified Rtt109/Vps75, ThioGlo CoA-SH fluorescence, 4 h; inhibition, % at 34.9 µM; 330,000 compounds, 0.16% hits;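 active means inhibition of at least 50% in every replicate; inconclusive means best replicate reaches 50% inhibition but some replicates fall short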
# Target sequence (Q5AAJ8 whole entry, looked up): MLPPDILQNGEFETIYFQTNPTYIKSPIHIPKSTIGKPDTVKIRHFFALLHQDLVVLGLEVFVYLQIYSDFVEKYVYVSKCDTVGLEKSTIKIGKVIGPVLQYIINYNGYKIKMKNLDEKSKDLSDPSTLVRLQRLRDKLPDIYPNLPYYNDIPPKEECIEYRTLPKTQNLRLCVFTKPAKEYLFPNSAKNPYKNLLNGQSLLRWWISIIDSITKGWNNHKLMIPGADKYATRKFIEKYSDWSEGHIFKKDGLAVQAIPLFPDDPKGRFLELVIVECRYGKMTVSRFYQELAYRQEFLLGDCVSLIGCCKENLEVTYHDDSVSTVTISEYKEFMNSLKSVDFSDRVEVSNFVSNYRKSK
# PHOSPHO1 block: PHOSPHO1 (human) inhibition; Q8TCT1; recombinant PHOSPHO1, absorbance phosphatase assay; inhibition, % at 13.3 µM; 290,000 compounds, 1.1% hits; in the data active means inhibition above about 60%
# Target sequence (Q8TCT1 whole entry, looked up): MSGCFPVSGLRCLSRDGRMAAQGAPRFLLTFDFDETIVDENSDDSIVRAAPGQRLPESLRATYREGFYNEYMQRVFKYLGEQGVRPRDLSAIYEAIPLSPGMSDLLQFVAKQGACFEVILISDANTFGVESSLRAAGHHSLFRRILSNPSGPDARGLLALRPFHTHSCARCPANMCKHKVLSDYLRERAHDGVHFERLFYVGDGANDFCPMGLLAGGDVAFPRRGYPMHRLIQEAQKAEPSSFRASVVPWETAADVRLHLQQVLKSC
# WT yeast gro inh: growth inhibition of WT yeast, mitochondrial fusion screen; mitochondrial fusion phenotypic screen, WT strain; inhibition, % at 10 µM; 190,000 compounds, 2.1% hits; in the data active means inhibition above about 58%; tested in S. cerevisiae
# SKKanGAS inh: inhibitors of SKKanGAS S. pyogenes growth in kanamycin (SK-promoter or general growth effect); BacTiter-Glo, 6 h; inhibition, % at 7.5 µM; 300,000 compounds, 1.3% hits;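 active means mean replicate score, as percent of positive control median, at least 50; inconclusive means mean below 50 but one replicate at or above 50; inactive means mean and every replicate below 50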;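 further: strain carries kanamycin resistance gene driven by streptokinase promoter and grows in 40 µg/ml kanamycin; loss of luminescence reflects streptokinase promoter inhibition or plain growth inhibition; 0% = median of DMSO wells and 100% = positive control at its reference dose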
# TPT1 inhibitor: inhibitors of Candida albicans tRNA 2'-phosphotransferase TPT1; recombinant caTPT1, FP RNA substrate dephosphorylation; inhibition, % at 5 µM; 300,000 compounds, 0.81% hits;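 active means inhibition above the mean of all tested compounds plus 3 SD, set per screening campaign, cut at about 24% in these data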;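 further: plate controls were DMSO alone for no effect and ferristatin control at 100 nM for full effect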
# Platelet DG rel: modulates dense granule release in human platelets. human platelet-rich plasma, SFLLRN dense granule ATP release, luminescence. inhibition, %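 (compounds screened at 7.5 µM in platelet-rich plasma)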. 300,000 compounds, 0.22% hits;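 active means mean replicate score, as percent of positive control, at or above 50; inconclusive means mean below 50 but at least one replicate at or above 50; inactive means mean and every replicate below 50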
# TPT1 inh confirm: TPT1 (C. albicans) inhibition, confirmation. shares compounds with TPT1 inhibitor. recombinant caTPT1, fluorescence polarization, RNase T1 coupled. inhibition, % at 5 µM. 2,400 compounds, 74% hits;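 active means inhibition above the primary screen limit, the mean inhibition of all tested compounds plus 3 SD, cut at about 25% in these data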
# RNase T1 inh: blocks Aspergillus oryzae RNase T1, a TPT1 counter-screen; shares compounds with TPT1 inhibitor; RNase T1 cleavage, fluorescence polarization, 1536-well; inhibition, % at 5 µM; 2,400 compounds, 83% hits;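 active means inhibition above the solvent-only control well mean plus 3 SD, limit set per screening run, cut at about 23% in these data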;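 further: plate controls were DMSO wells with enzyme for no effect and wells without RNase T1 for full effect; inhibitors block cleavage so intact labeled substrate keeps polarization high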
# Starred values were filed as active, the others as inactive; ? = inconclusive; · = no result shown; + = active, no number. The list is not random: actives were taken first. Their share in the collection is about 3.9%.
SMILES,Rtt109 HAT inh,PHOSPHO1 block,WT yeast gro inh,SKKanGAS inh,TPT1 inhibitor,Platelet DG rel,TPT1 inh confirm,RNase T1 inh
CCOC(=O)C1C(=O)NC(SCC(N)=O)=C(C#N)C1c1ccccc1OCC (centres undefined),12,34,-3,12,70*,-2,68*,78*
COc1ccc(CC(=O)NCC(=O)N/N=C/c2sccc2C)cc1,-1,33,·,4,0,-8,·,·
CN(C)c1ccc(/C=C/c2nc3ccccc3s2)cc1,-1,38,3,47,111*,64*,113*,114*
Cc1[nH]c(=S)c(C#N)c2c1CCCC2,-1,-1,-1,2,3,5,·,·
CCOC(=O)C1=C(O)CSC1=Nc1ccccc1,-3,-11,-1,1,27*,0,21,27*
C=CCn1c(/N=C/c2ccc(N(C)C)cc2)nc2ccccc21,3,16,5,-10,27*,1,110*,117*
C/C(=N\Nc1nc(-c2cc(C)ccc2C)cs1)c1cc2ccccc2oc1=O,-5,-12,-6,6,3,11,·,·
O=C1C=C(c2ccc3cc[nH]c3c2)C[C@@H](c2ccc3c(c2)OCO3)C1,-5,·,·,·,·,·,·,·
CC12CCC(=O)C=C1C(F)CC1C2C(O)CC2(C)C1CCC2(O)C(=O)CO (centres undefined),18,·,·,·,·,·,·,·
O=C(CCl)Nc1ccccc1Sc1ccccc1,5,6,-9,16,-7,1,·,·
Cc1ccc(NC(=O)/C(C#N)=C/c2cn(CC(=O)NCc3ccco3)c3ccccc23)cc1C,-3,33,1,0,29*,3,67*,80*
Cc1ccc(OCC(=O)Nc2ccc(S(=O)(=O)Nc3ccccn3)cc2)c(C)c1,-8,-2,-2,23,36*,1,3,6
CN1CCc2c(sc(N)c2C(=O)c2ccc(Cl)cc2)C1,-1,2,·,-2,32*,-3,37*,48*
CC(C)Cc1nnc(NC(=O)CN2C(=O)c3ccccc3C2=O)s1,10,-134,-12,0,1,-5,·,·
O=C(Nc1ccccc1)C1CC2CCC1C2 (centres undefined),-1,30,·,0,-1,-8,·,·
N#Cc1cc(C(=O)c2cc(F)ccc2O)cn(-c2nccs2)c1=O,17,-5,2,15,55*,-2,57*,67*
COc1ccc(NC(=O)c2ccc3[nH]c(C)c(C)c3c2)cc1,-1,35,·,3,·,1,·,·
Cc1c(CCC(=O)O)c(=O)oc2cc3occ(-c4ccc(F)cc4)c3cc12,8,9,-15,11,0,-8,·,·
CCOC(=O)c1c(NC(=O)c2c(C(=O)O)cccc2[N+](=O)[O-])sc2c1CCCC2,8,37,·,6,-6,2,·,·
COc1ccc(C(=O)Cn2nnc(-c3ccccc3NC(=O)C3CCCCC3)n2)cc1,-6,11,14,7,30*,-1,43*,54*
CCOc1cc([N+](=O)[O-])cc2c1C(=O)Nc1ccccc1O2,-5,-2,0,18,30*,-2,44*,55*
COc1ccc(/C=N/Nc2nc(Nc3ccccc3)nc(N3CCCC3)n2)cc1[N+](=O)[O-],1,-4,9,26,2,-2,·,·
CCOC(=O)CC1=C(C(=O)OCC)C(c2ccc(C)o2)C(C#N)=C(N)O1 (centres undefined),-5,-21,-15,0,-25,-1,·,·
CNC(=S)Nc1cccc(S(=O)(=O)NCc2ccco2)c1,-2,·,·,·,·,·,·,·
CNc1ccc(Br)cc(C(=O)/C=C/c2ccc(OC)cc2OC)c1=O,3,-10,28,26,54*,-12,76*,84*
SMILES,Rtt109 HAT inh,PHOSPHO1 block,WT yeast gro inh,SKKanGAS inh,TPT1 inhibitor,Platelet DG rel,TPT1 inh confirm,RNase T1 inh
CC(C)(C)c1csc(NC(=O)C2=COCCO2)n1,5,·,·,29,2,-3,·,·
CCN(CC)c1ccc2cc(C(N)=O)c(=N)oc2c1,-50,-17,-1,2,73*,0,71*,75*
NC(=O)c1c(NC(=O)c2c(F)cccc2F)sc2c1CCN(Cc1ccccc1)C2,-31,25,·,9,36*,-2,14,23*
CN(C)c1ccc(/C=C/c2ccc3ccccc3n2)cc1,0,32,·,75*,60*,97*,61*,70*
C(=NN1CCCCCC1)c1ccc2c(c1)OCO2,-1,·,·,·,·,·,·,·
COc1ccc(N2CCN(C(CNC(=O)COc3ccccc3)c3ccco3)CC2)cc1 (centres undefined),6,·,·,-2,-1,2,·,·
N#Cc1c(NC(=O)/C=C/C(=O)O)sc2c1CCN(Cc1ccccc1)C2,3,11,·,-2,122*,22,61*,72*
CN(C)S(=O)(=O)c1ccc2c(c1)/C(=C/c1cc3c([nH]1)CCCC3)C(=O)N2,4,·,·,·,153*,·,155*,145*
COc1cc(/C=C/C(=O)CC(=O)/C=C/c2ccc(O)c(OC)c2)ccc1O,5,-11,0,7,139*,9,147*,135*
Nc1nc(-c2ccccc2)c(-c2ccc([N+](=O)[O-])cc2)s1,1,-41,72,-1,40*,1,51*,69*
Cc1cc(C(F)(F)F)n2nc(C)c(-c3ccc(Cl)cc3)c2n1,4,7,0,-1,1,3,·,·
CC(C)Nc1ccc(C(CC(N)=O)NC(=O)Cc2cccc3ccccc23)cc1[N+](=O)[O-] (centres undefined),0,34,·,-2,75*,-1,85*,95*
CC(C)(C)C1=NN(c2ccc([N+](=O)[O-])cc2)C(c2ccccc2)C1 (centres undefined),·,20,56,11,1,2,·,·
Cc1sc2nc(CSc3nc4ccccc4s3)[nH]c(=O)c2c1C,·,-74,2,4,42*,0,52*,64*
Cc1ccccc1OC(C)C(=O)N1CCC(Cc2ccccc2)CC1 (centres undefined),-5,68*,·,1,-3,-3,·,·
CN1/C(=C/C2CC(=O)NC2=O)C(C)(C)c2ccccc21 (centres undefined),-11,26,9,·,-6,·,·,·
CN1Cc2sc(NC(=S)NC(=O)c3ccccc3)c(C#N)c2CC1(C)C,·,-65,·,7,97*,-1,85*,90*
N#Cc1cc(C(=O)c2ccccc2O)cn(-c2nccs2)c1=O,10,0,23,11,44*,9,42*,52*
CCn1c(C)cc(/C=C2/SC(=S)N(CC(=O)O)C2=O)c1C,6,-26,14,-4,83*,14,94*,102*
